Pf growth 48h – P. falciparum growth inhibition at 48 hours (one generation); P. falciparum luciferase growth in erythrocytes, 48 h; Potency, µM (doses to about 28.7 µM), most hits filed as inhibitors; AID 504832; hit rate 5.9% among 310,000
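Read-out is firefly luciferase luminescence from an integrated reporter in P. falciparum, so falling signal marks reduced parasite growth. Infected erythrocytes were at 2% hematocrit and 0.1% parasitemia (final) in Albumax-supplemented RPMI 1640.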
Sm TGR block – S. mansoni TGR enzyme inhibition | Q962Y6 | purified TGR, DTNB reduction, TNB absorbance 405 nm | Potency, µM (doses to about 114 µM), most hits filed as inhibitors | hit rate 3% among 360,000 | AID 485364; further: nearly all actives have a fitted effect of over 60% in size
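Kinetic colorimetric format: TGR-catalysed, NADPH-driven DTNB reduction monitored via TNB absorbance. Enzyme dispensed at 20 nM; compound exposure 15 min at room temperature before reaction start.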
SARS PLpro yeast – inhibitors of SARS-CoV papain-like protease in yeast; hit rate 0.19% among 330,000; Potency, µM (titrated, usually from 32.9 µM), actives largely listed as activators; S. cerevisiae expressing SARS-CoV PLpro, growth rescue; calls by dose curve; further: nearly all actives have a fitted effect of over 55% in size
HCV inh – inhibitors of hepatitis C virus infection | Huh7.5.1 HCVcc-Cre infection, luciferase reporter, 44 h | Potency, µM (series often up to 41.8 µM), usual class: inhibitors | hit rate 3.4% among 340,000
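Whole-lifecycle infectious HCVcc-Cre system; cells 1,000/well, compound then virus (~0.5 moi) added 4 h after plating, 44 h culture. Luciferase read 15 sec following 15 min substrate incubation, room temp.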
HCMV inh – human cytomegalovirus inhibition. HFF cells, HCMV-luciferase reporter, 72 h; active compounds read low. activity change, negative = inhibition, % at 57.5 µM. hit rate 4.5% among 410,000. AID 1259415; in the data active means activity change below about -60%; inconclusive means no clear call, values can overlap the other calls; inactive means above about -39%
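Human foreskin fibroblasts infected with luciferase-reporter HCMV at MOI 1 PFU/cell, compounds at two doses. Luciferase measured 72 h post infection; normalized to buffer-only basal and Salinomycin (10uM) controls.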
Pf growth 96h – inhibits malaria parasite growth, 96 h. AID 504834. P. falciparum luciferase reporter growth, 96 h. hit rate 6.9% among 320,000. Potency, µM (series often up to 28.7 µM), most hits filed as inhibitors
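P. falciparum expressing integrated firefly luciferase grown in erythrocytes (2% hematocrit, 0.05% parasitemia final) with compounds for 96 hours at 37 C, 5% CO2. Growth inhibition read as loss of luminescence after adding luciferase detection reagent.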
Each line names hits and unclear results; the compound was inactive in the other large screens; ! = a repeat was not active. Rows were chosen to be rich in hits. Some 15% of all compounds tested hit in one or more screens of this group. Unless noted, the call rests on the fitted dose curve; in most records, active means well fitted curve in the direction sought with a large enough effect; inconclusive means small, poorly fitted or top-dose-only effect, or another doubt; inactive means no such curve, though single readings can be large; an effect the other way counts as inactive or inconclusive.

CCOC(=O)c1ccc2c(c1)n(CC)c(/C=C/N(C)c1ccccc1)[n+]2CC	Pf growth 48h 1.2µM, HCV inh inconclusive, HCMV inh -100
COCC(=O)N1CCC(Oc2ccc(C(=O)N3CCCCCCC3)cc2)CC1	Pf growth 48h inconclusive, Pf growth 96h inconclusive
COc1ccc(OC)c(NC(=S)NCc2ccc(S(N)(=O)=O)cc2)c1	Pf growth 96h inconclusive
Nc1nonc1-n1nnc(C(=O)N/N=C/c2cccc(Cl)c2)c1-c1cccs1	Pf growth 48h 4.7µM, HCMV inh active, Pf growth 96h 2.3µM
COCCNC(=O)c1nc2c(nnn2Cc2cc(C)ccc2C)c(=O)[nH]1	SARS PLpro yeast inconclusive, Pf growth 96h 9.28µM
Nc1nonc1-n1nnc(C(=O)N/N=C/c2cc(Br)cs2)c1-c1ccccc1	Pf growth 48h inconclusive, HCMV inh -69
O=C(c1ccc(NC(=O)C(c2ccccc2)c2ccccc2)cc1)c1ccc(C(=O)O)c(C(=O)O)c1	Pf growth 96h inconclusive
COc1ccc(CCNC(=O)CCCn2c(=O)c3ccccc3n(CC(=O)Nc3cc(Cl)ccc3C)c2=O)cc1OC	none (no result: Pf growth 48h, SARS PLpro yeast, HCV inh, Pf growth 96h)
CC1(C)Cc2c(c(N3CCOCC3)nc3sc4c(NCCN)ncnc4c23)CO1	HCV inh 7.1µM (no result: Pf growth 48h, Sm TGR block, SARS PLpro yeast, Pf growth 96h)
CCCOc1ccc(N2C(=O)CC(N3CCCC(C(=O)N4CCCC4)C3)C2=O)cc1 (stereo unspecified)	Sm TGR block 35.5µM, HCV inh inconclusive
CCc1ccc(/C=c2\s/c(=C\C(=O)C(C)(C)C)[nH]c2=O)cc1	Pf growth 48h 3.3µM, HCV inh inconclusive (no result: Pf growth 96h)
Cc1cccc(N2CCN(C(=O)C3CCN(c4ncnc5c4nc4n5CCCCC4)CC3)CC2C)c1 (stereo unspecified)	HCV inh 5.62µM, HCMV inh -96.1!, Pf growth 96h 11.7µM
CC1CC(C)CN(C(=O)c2ccc3c(=O)n(Cc4ccc5c(c4)OCO5)c(=S)[nH]c3c2)C1 (stereo unspecified)	HCMV inh -81, Pf growth 96h 7.4µM
O=C(Oc1c(Cl)cc(Cl)c2cccnc12)c1ccco1	Pf growth 48h inconclusive, HCV inh inconclusive, HCMV inh -102 (no result: Pf growth 96h)
COc1ccc(OCC2CCNCC2)cc1	Sm TGR block 35µM
COc1ccc(-n2nc(C(=O)NCC(=O)NCCC3=CCCCC3)c3ccccc3c2=O)cc1	Pf growth 48h inconclusive
Cc1ccc(CNS(=O)(=O)c2c(C(=O)N3CCCCC3)c(C)n(C)c2C)cc1	none
CCOc1cc(CNc2ccccc2SC)ccc1O	Sm TGR block 8.91µM (no result: HCMV inh, Pf growth 96h)
CCCCN(CC)Cc1c(C)[nH]c2c(ccc3ccccc32)c1=O	Pf growth 48h inconclusive
Cc1cc(C(=O)CSc2ccc(Cl)cc2)cc(C)c1OC(=S)N(C)C	HCV inh 10µM, Pf growth 96h inconclusive (no result: Pf growth 48h)
CN(C)c1nc(NC(C)(C)C)nc(NC(C)(C)C)n1	Pf growth 48h 14.7µM, HCV inh inconclusive, HCMV inh inconclusive
Oc1ccc(C[C@H]2CNC(=S)N2CC2CCCN2C[C@H](Cc2ccccc2)N2C[C@H](Cc3ccc(O)cc3)N(CC3CCCCC3)C2=S)cc1 (stereo partly specified)	HCMV inh -85 (no result: Pf growth 48h, Sm TGR block, SARS PLpro yeast, HCV inh, Pf growth 96h)
O=C(CN1C(=O)NC(c2ccccc2)(c2ccccc2)C1=O)NCCNCCO	none
Cc1nc(NS(=O)(=O)c2ccccc2)sc1C(=O)NNS(=O)(=O)c1ccccc1	none
CCOC(=O)c1cc(-c2ccccc2)sc1NC(=O)CN1C(=O)c2ccccc2C1=O	none (no result: Pf growth 48h, Sm TGR block, SARS PLpro yeast, Pf growth 96h)
NC(=O)[C@@H]1CCCN1Cc1c(C(=O)N2CCc3ccccc3C2)nc2ccc(Cl)cn12	Pf growth 96h inconclusive
NC1=NC(c2ccc(Br)cc2)n2c(nc3ccccc32)N1 (stereo unspecified)	HCMV inh inconclusive
Cn1c(N)c(C(=O)CSc2nc(N)cc(N)n2)c(=O)n(C)c1=O	none
Cc1[nH]c2ccccc2c1C(=O)CN1CCN(C/C=C/c2ccccc2)CC1	Pf growth 48h 8.28µM, Sm TGR block inconclusive, HCV inh inconclusive, Pf growth 96h inconclusive
COC(=O)[C@@H]1C[C@@]2(O)[C@H](O)[C@H](O)[C@H](O)C[C@H]2N1Cc1cc(OC)cc(OC)c1	none
CCOc1ccc(C(=O)Nc2ccc(S(=O)(=O)N3C[C@@H]4C[C@@H](C3)c3cccc(=O)n3C4)cc2)cc1	Pf growth 48h inconclusive, HCV inh 1µM, HCMV inh inconclusive, Pf growth 96h 2.94µM
COc1ccc(NC(=O)C2CCCN(S(C)(=O)=O)C2)cc1Cl (stereo unspecified)	Pf growth 96h inconclusive
COC1C(O)C(C)OC(OC2C(Oc3cccc4c(O)c5c(=O)oc6ccc(C)c7c(=O)oc(c34)c5c67)OC(C)C(O)C2O)C1O (stereo unspecified)	HCV inh inconclusive, HCMV inh -97 (no result: Pf growth 48h, Sm TGR block, SARS PLpro yeast, Pf growth 96h)
COc1ccccc1OCC(=O)Sc1ccc(C)cc1	Sm TGR block 7.1µM
Cn1ncc(N=Cc2ccc([N+](=O)[O-])cc2)c1C(=O)N1CCOCC1	none (no result: Pf growth 96h)
O=C(COc1ccc(Cl)cc1)N1CCCC1	none
COc1ccc(NS(=O)(=O)c2cc(NC(=O)c3ccc(=O)[nH]c3)ccc2C)cc1	none
COc1ccc(CCN2CC(C(=O)NCc3cccc4[nH]ccc34)CCC2=O)cc1 (stereo unspecified)	HCMV inh inconclusive, Pf growth 96h 9.3µM
CCC(C)NC(=O)CSc1nc2ccccc2c(=O)n1Cc1ccc(OC)cc1 (stereo unspecified)	Pf growth 96h 1.7µM (no result: Pf growth 48h)
O=C(CCOc1ccccc1)Nc1ccccc1[N+](=O)[O-]	Sm TGR block inconclusive
O=C(c1ccccc1)N(Cc1nc2ccccc2c(=O)[nH]1)C1CCCCC1	none
NC(=O)C1CCN(C(=O)c2cccc(CN3C(=O)c4ccccc4C3=O)c2)CC1	Pf growth 48h inconclusive
COc1ccc(C2CC(c3ccccc3)=NN2C(=O)COC(=O)C2(C)CC2(Cl)Cl)cc1 (stereo unspecified)	Pf growth 48h inconclusive, HCV inh inconclusive, Pf growth 96h 9.28µM
O=C(CCN1C(=O)/C(=C/c2ccccc2Cl)SC1=S)NCCc1ccc(O)cc1	HCV inh inconclusive, HCMV inh -101
CCOC(=O)N1CCN(C(=O)CS(=O)Cc2nc(-c3cccc(C)c3)oc2C)CC1 (stereo unspecified)	Sm TGR block inconclusive (no result: Pf growth 48h)
Cc1c(CCN)ccc2c1[nH]c1ccccc12	Pf growth 48h 10µM, Pf growth 96h inconclusive
Cn1c(=O)c2cc(S(=O)(=O)NC(C(=O)N3CCCCCC3)c3ccccc3)ccc2n(C)c1=O (stereo unspecified)	Pf growth 96h 10µM (no result: Pf growth 48h)
O=C(CCn1cnc2ccccc2c1=O)Nc1cccc(Cl)c1	Pf growth 48h inconclusive
CCOC(=O)c1ccc(NC(=O)CN(c2ccc(C)cc2)S(=O)(=O)c2c(C)nn(C)c2C)cc1	Pf growth 48h 10.4µM (no result: Pf growth 96h)
COc1ccc(NC(=O)c2ccco2)cc1NC(=O)COc1ccccc1Cl	none (no result: Pf growth 48h, SARS PLpro yeast, HCV inh, Pf growth 96h)
